Screens (PubChem)
The entries come from a sample that favours hits as a whole.
FBPA Giardia inh: blocks Giardia fructose-bisphosphate aldolase activity | Potency, µM (top dose mostly 59.6 µM), without a hit: at the top dose activity, negative = inhibition, most hits filed as inhibitors | hit rate 0.71% among 290,000 | AID 2451 | purified Giardia FBPA; note: potency is the fitted concentration of half-maximal effect; % is set by controls: 0 for no effect and ±100 for the full control effect; nearly all actives have a fitted effect of over 55% in size
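40 nM FBPA preincubated 10 min at RT with compound (up to 57.5 uM final), then substrate plus GAPDH/TPI/NAD/arsenate coupling and diaphorase/resazurin added. Fluorescence read after 20 min at RT, 525/598 nm.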
Shiga inhibitor: Shiga toxin inhibition; Vero cells, Shiga toxin protein synthesis inhibition reporter; AID 2315; hit rate 9.2% among 290,000; inhibition, % at 38.7 µM; in the data active = inhibition mostly above about 28%, no sharp cut-off; inactive = mostly below about 43%; note: 0% is about no effect
Cycloheximide cs: counter-screen for Shiga toxin inhibitors: cycloheximide protein synthesis inhibition; cell reporter, cycloheximide protein synthesis inhibition counterscreen; max response, %; hit rate 12% among 300,000; in the data active = max response mostly above about 13%, no sharp cut-off; inactive = mostly below about 14%; note: read at 38.3 µM for the half of the compounds with a filed dose; 0% is about no effect
Sm TGR inh: blocks Schistosoma mansoni thioredoxin glutathione reductase | Q962Y6 | purified TGR, DTNB reduction, TNB absorbance 405 nm | Potency, µM (doses to about 114 µM), for the others: at the top dose activity change, negative = inhibition, actives largely listed as inhibitors | hit rate 3% among 360,000 | AID 485364; note: potency is the fitted concentration of half-maximal effect; % is set by controls: 0 for no effect and ±100 for the full control effect; nearly all actives have a fitted effect of over 60% in size
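TGR 20 nM + NADPH 100 uM (dispensed conc.), cpd preinc 15 min RT; start with NADPH (500 uM addition) then DTNB (15 mM addition). Kinetic TNB absorbance, 405 nm filter. Four-parameter Hill fit across titration.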
Tb PYK inh: T. brucei pyruvate kinase inhibition. AID 624173. Q57TT1. TbPYK enzyme, Kinase-Glo Plus ATP luminescence, 45 min. hit rate 0.12% among 410,000. Potency, µM (doses to about 76.8 µM), without a hit: at the highest dose activity, negative = inhibition, hits mostly inhibitors; note: potency is the fitted concentration of half-maximal effect; % is set by controls: 0 for no effect and ±100 for the full control effect; nearly all actives have a fitted effect of over 50% in size
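Screened from lowest to highest concentration, compounds were pinned into TbPYK/substrate mixtures, and ADP (130 uM final) was added. Plates sat at room temperature for 45 min prior to Kinase-Glo Plus detection by luminescence.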
LmPK inh: blocks Leishmania mexicana pyruvate kinase activity; Q27686; purified LmPK, Kinase-Glo ATP luminescence, 1 h; Potency, µM (top dose mostly 57.5 µM), for inactives: at the top dose activity change, negative = inhibition, usual class: inhibitors; hit rate 0.37% among 290,000; AID 1721; note: potency is the fitted concentration of half-maximal effect; % is set by controls: 0 for no effect and ±100 for the full control effect
Target sequence (Q27686 whole entry, looked up): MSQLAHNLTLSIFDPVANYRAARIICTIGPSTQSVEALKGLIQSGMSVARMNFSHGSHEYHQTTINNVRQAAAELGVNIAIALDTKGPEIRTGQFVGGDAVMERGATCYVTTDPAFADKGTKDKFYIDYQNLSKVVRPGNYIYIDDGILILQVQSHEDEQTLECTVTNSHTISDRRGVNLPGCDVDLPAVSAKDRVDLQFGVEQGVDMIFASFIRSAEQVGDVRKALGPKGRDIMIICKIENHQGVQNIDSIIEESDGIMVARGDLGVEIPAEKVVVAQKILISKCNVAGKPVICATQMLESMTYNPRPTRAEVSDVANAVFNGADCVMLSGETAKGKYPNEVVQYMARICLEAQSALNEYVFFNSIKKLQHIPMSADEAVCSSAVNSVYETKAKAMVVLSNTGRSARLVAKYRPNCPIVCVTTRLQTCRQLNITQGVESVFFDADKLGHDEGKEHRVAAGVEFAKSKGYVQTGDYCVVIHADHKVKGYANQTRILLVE
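qHTS format; LmPK 0.1 nM; substrates PEP 0.5 mM and ADP 0.1 mM. One-hour room-temperature incubation, then coupled luciferase luminescence; 0.5 nM enzyme wells mark activation.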
Starred values were filed as active, the others as inactive; ? = inconclusive; · = no result shown; [ ] = dose if it differs, or a comment. Unless noted, calls come from the whole dose curve; as a rule, active = well fitted curve in the direction sought with a large enough effect; inconclusive = small, poorly fitted or top-dose-only effect, or another doubt; inactive = no such curve, though single readings can be large; an effect the other way counts as inactive or inconclusive.

SMILES	FBPA Giardia inh	Shiga inhibitor	Cycloheximide cs	Sm TGR inh	Tb PYK inh	LmPK inh
Cc1cc(NC(=O)COc2ccc(C)c(C)c2)no1	8.0%	65.1*	39.4*	30.0%	-1.6%	-0.3%
COc1cccc2cc(C(=O)NCc3ccccn3)c(=O)oc12	-0.6%	37.6	23.0*	-0.4%	3.0%	-1.1%
Cc1ccc(-n2ncc3c(N4CCC(C)CC4)ncnc32)cc1C	·	·	·	0.0%	-5.0%	·
CCOCCCNC(=O)c1ccc(OC(C)=O)cc1	5.6%	-7.4	1.0	3.1%	-0.8%	-6.1%
O=C(CCSc1ccc(Cl)cc1)N1CCCCCC1	3.0%	61.5*	20.6*	-25.4%	-1.3%	-1.1%
CN(C(=O)c1cnc(N2CCOCC2)c2ccccc12)c1ccccc1F	·	·	·	8.2%	-3.7%	·
Cc1ccc(-c2nn(CC(=O)NCc3ccccc3)c3c2cnc2ccc(F)cc23)cc1C	·	·	·	0.3%	4.0%	·
C(=N\Nc1ccccn1)/c1ccc(N2CCOCC2)cc1	0.0%	71.2	47.2*	1.6%	-7.5%	?
O=C1NC(=S)N/C1=C\C=C\c1ccccc1	-7.6%	50.4*	30.3*	-8.0%	-2.1%	4.3%
Cc1ccc(Nc2nc(C)nc(N)c2S(=O)(=O)c2ccccc2)cc1	·	·	·	-0.6%	3.7%	·
COc1ccccc1C=NN1C(=O)CSC1=S	·	·	·	·	-0.1%	·
O=C1NC(=Nc2ccccc2)S/C1=C\c1ccccc1	-14.8%	·	19.2*	-2.5%	1.5%	-7.5%
CC(CC(=O)N(CCC1=CCCCC1)c1c(N)n(Cc2ccccc2)c(=O)[nH]c1=O)c1ccccc1 (stereo not drawn)	·	·	·	-3.6%	0.6%	·
Cc1ccc(CCNC(=O)CCSCc2ccccc2Cl)cc1	·	·	·	-5.8%	-3.2%	·
CCC(=O)Nc1cc(C)c(NC(=O)c2ccco2)cn1	3.0%	6.8	6.7	4.8%	-3.1%	-1.4%
CCCCC[C@H](O)/C=C/C1=C(C/C=C\CCCC(=O)O)C(=O)CC1	3.5%	·	·	·	·	·
CSc1ccccc1NC(=O)C(=O)c1c[nH]c2ccccc12	-8.7%	116.9*	42.3*	-16.9%	1.5%	-0.4%
N#Cc1cnn2cc(-c3ncc(C(F)(F)F)cc3Cl)cnc12	-1.4%	24.4	28.7*	2.0%	-5.8%	-3.0%
CC(=O)N1CCc2cc(C(=O)CN3CCC(C)CC3)ccc21	-12.9%	23.8	-3.4	28.2µM*	4.5%	0.3%
COc1cccc(C2CC(=O)Nc3c2c(=O)nc2c(C)cccn32)c1 (stereo not drawn)	·	·	·	0.2%	1.5%	·
CCOc1cccc(C(=O)Nc2ccc3ccccc3c2)c1	3.1%	36.8	20.6*	-7.6%	0.9%	-3.8%
CCOC(=O)c1cnc(SCC(=O)Nc2ccc(N3CCOCC3)cc2)nc1N	-2.1%	-3.1	-3.3	-2.4%	·	-6.8%
CCOC(=O)c1c(C)[nH]c(C)c1S(=O)(=O)NCCc1ccco1	-9.5%	-1.6	-1.9	-5.2%	-4.0%	0.0%
CC1CCC(NC(=O)CCCn2sc3ccccc3c2=O)CC1 (stereo not drawn)	4.5%	11.4	22.2*	3.3%	-17.5%	2.1%
O=C(Nc1cccc(Cl)c1)N1CCc2ccccc2C1	-4.0%	34.6*	34.1*	12.0%	1.0%	-2.3%
SMILES	FBPA Giardia inh	Shiga inhibitor	Cycloheximide cs	Sm TGR inh	Tb PYK inh	LmPK inh
Cc1cc(-n2c(C)cc(C(=O)CN3C(=O)NC4(CCCCC4)C3=O)c2C)no1	-1.8%	10.6	9.7*	8.0%	8.5%	6.3%
CCOC(=O)c1ccc(CSc2ncn[nH]2)o1	-18.1%	1.7	-1.9	?	-10.4%	-6.1%
CCCNC(=O)CS(=O)(=O)Cc1nc(-c2ccccc2C)oc1C	0.0%	15.0	-2.0	50.1µM*	-1.5%	-4.0%
Cc1ccc(Cl)cc1N1CCN(C(=O)COCc2cc(-c3ccc4c(c3)OCO4)on2)CC1	·	·	·	-0.5%	-0.4%	·
Cc1ccccc1-n1ncc(C(C)NS(=O)(=O)c2sccc2C)c1C (stereo not drawn)	1.4%	1.4	9.4	9.5%	-5.7%	1.9%
COc1ccc(N=c2ssnc2Cl)cc1	?	36.9*	17.6*	56.2µM*	-17.6%	-8.4%
Cc1ccc(NC(=S)NCc2cccs2)cc1	-0.2%	8.6	31.3*	?	-0.1%	0.1%
Cc1ccc2nc(/C=C/c3cccc(F)c3)ccc2c1	-8.4%	89.8*	64.9*	?	-2.6%	-6.1%
Cc1cccc(-c2ccc3ncnc(N(C)Cc4ccco4)c3c2)c1	·	·	·	4.8%	·	·
O=c1c2cccnc2n(Cc2ccccc2F)c(=O)n1Cc1ccccc1Cl	·	·	·	-4.5%	-2.0%	·
c1ccc(-c2cnc(CSc3nnc4ccccn34)o2)cc1	?	53.5*	40.2*	10µM*	-21.0%	-11.0%
O=C(Nc1cc2c(cc1Cl)OCCO2)c1ccco1	-1.8%	92.6*	27.8*	3.2%	0.6%	-11.7%
COc1cccc(CNC(=O)c2sc3ncccc3c2-n2c(C)ccc2C)c1OC	·	·	·	9.4%	1.0%	·
O=[N+]([O-])/C(=C\Nc1ccccc1Cl)S(=O)(=O)c1ccccc1	-5.6%	-11.9	-1.9	39.8µM*	·	1.4%
CN(C)c1nc2c(Br)c(Br)c(Br)c(Br)c2[nH]1	-3.6%	·	·	·	·	·
CCOC(=O)c1c(S(=O)(=O)N2CCCC(C(=O)NCc3ccccc3OC)C2)c(C)n(C)c1C (stereo not drawn)	·	·	·	2.5%	0.0%	·
CCc1cccc(-n2nnc(-c3nsc(NC(=O)c4cccc(OC)c4)n3)c2C)c1	·	·	·	-29.9%	-10.1%	·
Cc1ccc(CNC(=O)CCN2C(=O)C(C)Oc3ccc(C)cc32)cc1 (stereo not drawn)	·	·	·	-7.5%	-3.8%	·
COc1cc(/C=N/Nc2ccccc2[N+](=O)[O-])ccc1OC(=O)c1ccccc1F	1.7%	44.9*	30.6*	4.4%	-8.7%	-2.0%
Cc1cc(N2CCN(C)CC2)nc2ccc(NC(=O)Nc3ccccc3Cl)cc12	·	·	·	3.2%	0.2%	·
Cc1cc(S(=O)(=O)N2CCCCC2)ccc1OCC(=O)N1CCCC1	-2.6%	7.1	-3.5	2.4%	3.4%	0.7%
N#CC1=C(N)Oc2n[nH]c(-c3cccnc3)c2C1c1ccc([N+](=O)[O-])o1 (stereo not drawn)	-20.1%	53.7	20.4*	?	-14.4%	3.9%
